Results as given in PubChem BioAssay AID1159580 (chemical genetic matrix, 2015).
The whole screen tested about 5,500 compounds, of which about 2,000 (36%) were called active. About 18% were inconclusive and are not listed. Rule as the data show it: active = normalized growth mostly below about 0.91 (no sharp cut-off); inconclusive = no clear call, values can overlap the other calls; inactive = mostly above about 0.92. This is one part of the list.

Assay: chemical genetic growth profiling, strain panel (AID 1159580);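 also: tested at 20 µM; growth read once vehicle control cultures reached saturation at 30 °C; 1 = growth at the plate median or of vehicle wells; lower values mean less growth of the strain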
Settings: growth OD

Measured: normalized growth

Cc1ccc(Cl)c(Nc2ccccc2C(=O)O)c1Cl
inactive: S. cerevisiae deletion strains, locus YJR066W, strain TOR1, stronger effect = lower value 0.963 | S. cerevisiae deletion strains, locus YKL009W, strain mrt4, stronger effect = lower value 0.97 | S. cerevisiae deletion strains, locus YKL068W, stronger effect = lower value 0.975 | S. cerevisiae deletion strains, locus YKL085W, strain MDH1 (second series), stronger effect = lower value 0.957 | S. cerevisiae deletion strains, locus YKL085W, strain MDH1, stronger effect = lower value 0.957 | S. cerevisiae deletion strains, locus YLR058C, strain SHM2, stronger effect = lower value 0.895 | S. cerevisiae deletion strains, locus YLR113W, strain HOG1, stronger effect = lower value 1.02 | S. cerevisiae deletion strains, locus YLR357W, strain rsc2, stronger effect = lower value 0.994 | S. cerevisiae deletion strains, locus YMR307W, strain GAS1, stronger effect = lower value 0.638 | S. cerevisiae deletion strains, locus YNL067W, strain RPL9B, stronger effect = lower value 0.92 | S. cerevisiae deletion strains, locus YNL153C, strain GIM3, stronger effect = lower value 0.898 | S. cerevisiae deletion strains, locus YNL183C, strain NPR1, stronger effect = lower value 0.992 | S. cerevisiae deletion strains, locus YNL233W, strain BNI4, stronger effect = lower value 0.913 | S. cerevisiae deletion strains, locus YNL248C, strain rpa49, stronger effect = lower value 0.931 | S. cerevisiae deletion strains, locus YNL250W, strain rad50, stronger effect = lower value 0.993 | S. cerevisiae deletion strains, locus YNL271C, strain bni1, stronger effect = lower value 0.955 | S. cerevisiae deletion strains, locus YNL298W, strain CLA4, stronger effect = lower value 0.932 | S. cerevisiae deletion strains, locus YOL006C, strain TOP1, stronger effect = lower value 0.697 | S. cerevisiae deletion strains, locus YOL012C, strain htz1 0.653 | S. cerevisiae deletion strains, locus YOR001W, strain rrp6, stronger effect = lower value 0.95 | S. cerevisiae deletion strains, locus YOR080W, strain dia2, stronger effect = lower value 0.914 | S. cerevisiae deletion strains, locus YOR083W, strain WHI5 (second series), stronger effect = lower value 0.971 | S. cerevisiae deletion strains, locus YOR136W, strain idh2, stronger effect = lower value 0.953 | S. cerevisiae deletion strains, locus YOR231W, strain MKK1, stronger effect = lower value 1.01 | S. cerevisiae deletion strains, locus YPL106C, strain sse1, stronger effect = lower value 1.04 | S. cerevisiae deletion strains, locus YPL256C, strain CLN2, stronger effect = lower value 0.996 | S. cerevisiae deletion strains, locus YPR141C, strain kar3, stronger effect = lower value 0.963
active: S. cerevisiae deletion strains, locus YJR075W, strain HOC1, stronger effect = lower value 0.877 | S. cerevisiae deletion strains, locus YKL160W, strain elf1, stronger effect = lower value 0.824 | S. cerevisiae deletion strains, locus YKR001C, strain vps1, stronger effect = lower value 0.581 | S. cerevisiae deletion strains, locus YKR026C, strain gcn3, stronger effect = lower value 0.893 | S. cerevisiae deletion strains, locus YKR091W, strain srl3, stronger effect = lower value 0.879 | S. cerevisiae deletion strains, locus YLL001W, strain dnm1, stronger effect = lower value 0.815 | S. cerevisiae deletion strains, locus YLL026W, stronger effect = lower value 0.893 | S. cerevisiae deletion strains, locus YLL041C, strain sdh2, stronger effect = lower value 0.886 | S. cerevisiae deletion strains, locus YLR027C, strain aat2, stronger effect = lower value 0.907 | S. cerevisiae deletion strains, locus YLR039C, strain RIC1, stronger effect = lower value 0.399 | S. cerevisiae deletion strains, locus YLR102C, strain apc9, stronger effect = lower value 0.887 | S. cerevisiae deletion strains, locus YLR221C, strain rsa3, stronger effect = lower value 0.809 | S. cerevisiae deletion strains, locus YLR258W, strain gsy2, stronger effect = lower value 0.852 | S. cerevisiae deletion strains, locus YLR262C, strain YPT6 (second series), stronger effect = lower value 0.499 | S. cerevisiae deletion strains, locus YLR262C, strain YPT6, stronger effect = lower value 0.492 | S. cerevisiae deletion strains, locus YLR268W, strain sec22, stronger effect = lower value 0.77 | S. cerevisiae deletion strains, locus YLR320W, strain mms22, stronger effect = lower value 0.659 | S. cerevisiae deletion strains, locus YLR330W, strain CHS5, stronger effect = lower value 0.893 | S. cerevisiae deletion strains, locus YLR342W, strain FKS1 (second series), stronger effect = lower value 0.789 | S. cerevisiae deletion strains, locus YLR342W, strain FKS1, stronger effect = lower value 0.857 | S. cerevisiae deletion strains, locus YLR370C, strain arc18, stronger effect = lower value 0.83 | S. cerevisiae deletion strains, locus YLR371W, strain rom2, stronger effect = lower value 0.894 | S. cerevisiae deletion strains, locus YLR384C, strain iki3, stronger effect = lower value 0.893 | S. cerevisiae deletion strains, locus YLR418C, strain cdc73, stronger effect = lower value 0.649 | S. cerevisiae deletion strains, locus YML016C, strain PPZ1, stronger effect = lower value 0.894 | S. cerevisiae deletion strains, locus YML032C, strain rad52, stronger effect = lower value 0.862 | S. cerevisiae deletion strains, locus YML120C, strain ndi1, stronger effect = lower value 0.795 | S. cerevisiae deletion strains, locus YML124C, strain tub3, stronger effect = lower value 0.888 | S. cerevisiae deletion strains, locus YMR058W, strain fet3, stronger effect = lower value 0.866 | S. cerevisiae deletion strains, locus YMR078C, strain ctf18, stronger effect = lower value 0.896 | S. cerevisiae deletion strains, locus YMR125W, strain sto1, stronger effect = lower value 0.854 | S. cerevisiae deletion strains, locus YMR129W, stronger effect = lower value 0.889 | S. cerevisiae deletion strains, locus YMR205C, strain PFK2, stronger effect = lower value 0.737 | S. cerevisiae deletion strains, locus YMR223W, strain ubp8, stronger effect = lower value 0.82 | S. cerevisiae deletion strains, locus YMR231W, strain pep5, stronger effect = lower value 0.843 | S. cerevisiae deletion strains, locus YMR263W, strain SAP30, stronger effect = lower value 0.873 | S. cerevisiae deletion strains, locus YNL071W, strain lat1, stronger effect = lower value 0.702 | S. cerevisiae deletion strains, locus YNL175C, strain NOP13, stronger effect = lower value 0.907 | S. cerevisiae deletion strains, locus YNL197C, strain WHI3, stronger effect = lower value 0.893 | S. cerevisiae deletion strains, locus YNL209W, strain ssb2, stronger effect = lower value 0.917 | S. cerevisiae deletion strains, locus YNL224C, strain SQS1, stronger effect = lower value 0.915 | S. cerevisiae deletion strains, locus YNL307C, strain MCK1, stronger effect = lower value 0.645 | S. cerevisiae deletion strains, locus YNL322C, strain KRE1 (second series), stronger effect = lower value 0.903 | S. cerevisiae deletion strains, locus YNL322C, strain KRE1, stronger effect = lower value 0.893 | S. cerevisiae deletion strains, locus YNR049C, strain mso1, stronger effect = lower value 0.885 | S. cerevisiae deletion strains, locus YNR052C, strain pop2, stronger effect = lower value 0.835 | S. cerevisiae deletion strains, locus YOL147C, strain pex11, stronger effect = lower value 0.868 | S. cerevisiae deletion strains, locus YOR061W, strain CKA2, stronger effect = lower value 0.882 | S. cerevisiae deletion strains, locus YOR069W, strain VPS5, stronger effect = lower value 0.891 | S. cerevisiae deletion strains, locus YOR070C, strain gyp1, stronger effect = lower value 0.864 | S. cerevisiae deletion strains, locus YOR083W, strain WHI5, stronger effect = lower value 0.868 | S. cerevisiae deletion strains, locus YOR106W, strain vam3, stronger effect = lower value 0.85 | S. cerevisiae deletion strains, locus YOR144C, strain elg1, stronger effect = lower value 0.898 | S. cerevisiae deletion strains, locus YOR184W, strain ser1, stronger effect = lower value 0.621 | S. cerevisiae deletion strains, locus YOR265W, strain rbl2, stronger effect = lower value 0.892 | S. cerevisiae deletion strains, locus YOR270C, strain vph1, stronger effect = lower value 0.617 | S. cerevisiae deletion strains, locus YOR290C, strain snf2, stronger effect = lower value 0.746 | S. cerevisiae deletion strains, locus YOR316C, strain cot1, stronger effect = lower value 0.881 | S. cerevisiae deletion strains, locus YPL051W, strain arl3, stronger effect = lower value 0.771 | S. cerevisiae deletion strains, locus YPL078C, strain atp4, stronger effect = lower value 0.774 | S. cerevisiae deletion strains, locus YPL240C, strain hsp82, stronger effect = lower value 0.879 | S. cerevisiae deletion strains, locus YPL241C, strain CIN2, stronger effect = lower value 0.943 | S. cerevisiae deletion strains, locus YPR119W, strain clb2, stronger effect = lower value 0.87 | S. cerevisiae deletion strains, locus YPR163C, strain tif3, stronger effect = lower value 0.903 | S. cerevisiae deletion strains, locus YPR167C, strain met16, stronger effect = lower value 0.882 | S. cerevisiae deletion strains, strain wtn01, stronger effect = lower value 0.859 | S. cerevisiae strains, strain wild type, stronger effect = lower value 0.888
